In the library only some 9.3% were active in any assay of this set; here they are far more common.
NPC1 promoter act: NPC1 promoter activation; Huh7 NPC1 promoter luciferase reporter, 24 h; Potency, µM (doses to about 9.22 µM), usual class: activators; 320,000 compounds, 2.4% hits; AID 485313; also: nearly all actives have a fitted effect of over 60% in size
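NPC1 promoter–luciferase Huh7 cells; 24 h compound; luminescence.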
ELG1 DNA repair: inhibitors of ELG1-dependent DNA repair in HEK293T cells; HEK293T ELG1-luciferase reporter, luminescence, 16 h; DNA damage induced by 5-fluorouridine; Potency, µM (titrated, usually from 46.1 µM), hits mostly inhibitors; 330,000 compounds, 2.3% hits; also: nearly all actives have a fitted effect of over 55% in size
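HEK293T cells expressing luciferase-tagged ELG1 (2,000/well) received 5-Fluorouridine plus compound or DMSO for 16 hr at 37 °C. Luciferase was read by ONE-Glo luminescence after 30 min at room temperature.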
ELG1 genotox: genotoxicity induction in ELG1-luciferase HEK293T cells. AID 504466. 330,000 compounds, 1.3% hits. Potency, µM (series often up to 46 µM), usual class: activators. HEK293T ELG1-luciferase reporter, luminescence, 16 h; also: nearly all actives have a fitted effect of over 60% in size
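16 hr compound incubation (37 °C, 5% CO2) of HEK293T cells carrying luciferase-tagged ELG1; luciferase then measured by ONE-Glo luminescence after 30 min at RT.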
SMN2 splice up: SMN2 splice variant enhancement; HEK293 SMN2-luciferase splicing reporter, luminescence, 30-36 h; Potency, µM (series often up to 46.1 µM), usual class: activators; 210,000 compounds, 2.8% hits; also: nearly all actives have a fitted effect of over 55% in size
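HEK293 cells carry an SMN2 minigene-luciferase reporter in which exon 7 inclusion puts luciferase in frame. Cells were seeded at 2000 cells/well, attached for 10-12 hours, then exposed to compounds for 30-36 hours at 37C before ONE-Glo luminescence.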
Rab9 prom act: activators of Rab9 promoter | 320,000 compounds, 2.8% hits | Huh7 Rab9 promoter-luciferase reporter, luminescence, 24 h | Potency, µM (top dose mostly 9.22 µM), most hits filed as activators; also: nearly all actives have a fitted effect of over 60% in size
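Luminescence read-out: Huh7 cells stably expressing Rab9-luciferase, treated 24 h with compound at 37 °C, then lysed with luciferase reagent for 10 min at ambient before reading.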
FLuc modulator: inhibits or activates purified firefly luciferase, miR-21 counter-screen; P08659; purified FLuc, Km substrates, luminescence inhibition; Potency, µM (doses to about 57.5 µM), actives largely listed as inhibitors; 360,000 compounds, 6.9% hits; also: nearly all actives have a fitted effect of over 55% in size
Target sequence (P08659 whole entry, looked up): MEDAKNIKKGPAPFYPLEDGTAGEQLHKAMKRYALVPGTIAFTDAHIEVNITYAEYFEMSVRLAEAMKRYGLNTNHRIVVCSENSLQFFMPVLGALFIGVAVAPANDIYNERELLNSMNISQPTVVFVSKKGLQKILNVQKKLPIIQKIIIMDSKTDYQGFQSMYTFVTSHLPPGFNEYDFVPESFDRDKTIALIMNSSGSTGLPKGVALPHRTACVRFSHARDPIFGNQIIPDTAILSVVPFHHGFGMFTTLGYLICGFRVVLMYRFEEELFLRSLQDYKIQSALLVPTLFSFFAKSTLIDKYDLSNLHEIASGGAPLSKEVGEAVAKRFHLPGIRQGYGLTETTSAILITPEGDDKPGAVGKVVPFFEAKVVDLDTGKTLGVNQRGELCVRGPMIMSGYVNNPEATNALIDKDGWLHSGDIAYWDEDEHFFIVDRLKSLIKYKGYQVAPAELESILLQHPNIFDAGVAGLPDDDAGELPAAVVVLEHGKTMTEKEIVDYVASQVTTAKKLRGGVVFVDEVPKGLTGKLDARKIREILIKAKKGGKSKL
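Biochemical qHTS of compounds, final roughly 60 µM downward over six points, against 10 nM purified firefly luciferase using Km concentrations of substrates (10 uM D-luciferin, 10 uM ATP) in Tris acetate pH 7.5 buffer; luminescence output.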
Of the large screens only hits and unclear results are named; the others gave an inactive call. Calls follow the shape of the dose curve; as a rule, active = well fitted curve in the direction sought with a large enough effect; inconclusive = small, poorly fitted or top-dose-only effect, or another doubt; inactive = no such curve, though single readings can be large; an effect the other way counts as inactive or inconclusive.

Cc1ccccc1NS(=O)(=O)c1ccc(NC(=O)N2CCCCC2)cc1	none (no result: SMN2 splice up)
Cc1cc(-c2ccccc2)nc(N(C)NC(=O)c2c(F)cccc2F)c1S(C)(=O)=O	ELG1 DNA repair 18µM
CC1CCN(c2ccc(NC(=S)NC(=O)c3ccco3)cc2)CC1	ELG1 DNA repair inconclusive, Rab9 prom act inconclusive, FLuc modulator 12µM
COc1cc(C)nc(N(Cc2ccccc2)S(=O)(=O)c2ccc(C)cc2)n1	none (no result: SMN2 splice up)
COc1ccc(CC2(CO)CCN(C(=O)NCc3ccccc3)CC2)cc1	none
O=C(CCC(=O)Nc1ccc(F)cc1)N/N=C/c1ccccc1O	FLuc modulator inconclusive
O=C(N/N=C/c1ccc(OC(=O)c2ccc3c(c2)OCO3)cc1)c1cncc(Br)c1	none
O=c1[nH][nH]c(C(F)(F)F)c1C=Nc1ccccc1Cl	FLuc modulator inconclusive
COc1ccc2nc(-n3c(C)ccc3C)sc2c1	ELG1 DNA repair inconclusive
Cc1ccc(C(=O)NCC(c2cccs2)S(=O)(=O)c2ccccc2)cc1C (configuration not stated)	none (no result: NPC1 promoter act, ELG1 DNA repair, ELG1 genotox, SMN2 splice up, Rab9 prom act)
Cc1ccc(/C=C/C(=O)Nc2cccnc2)o1	ELG1 DNA repair inconclusive, SMN2 splice up inconclusive, Rab9 prom act inconclusive, FLuc modulator 23.9µM
Cc1oc2cc3oc(=O)c(CC(=O)N4CCCCC4)c(C)c3cc2c1C	none (no result: NPC1 promoter act, ELG1 DNA repair, ELG1 genotox, Rab9 prom act)
Cc1ccc(C(=O)N2CCC(C(=O)c3c(C)cc(C)cc3C)CC2)cc1	ELG1 DNA repair 16µM (no result: SMN2 splice up)
CCOC(=O)c1cnc2c(ccc3ccccc32)c1NCCO	ELG1 DNA repair inconclusive, FLuc modulator inconclusive
O=C1NC(=Nc2cccc([N+](=O)[O-])c2)SC1(CO)CO	none (no result: SMN2 splice up)
C=CCn1c(-c2csc(-c3ccc(OC)c(OC)c3)n2)n[nH]c1=S	none
Cc1ccc(C(=O)Nc2nnc(SCC(=O)N3CCCc4ccccc43)s2)cc1	NPC1 promoter act inconclusive, ELG1 DNA repair inconclusive, ELG1 genotox inconclusive, SMN2 splice up inconclusive, Rab9 prom act 0.32µM, FLuc modulator 0.15µM
COC(=O)N/N=C/c1cccc(OC(=O)c2ccc3c(c2)OCO3)c1	FLuc modulator 17µM (no result: SMN2 splice up)
Cc1sc2nc(C(C)C)nc(SCC(=O)N3CCN(C(=O)c4ccco4)CC3)c2c1C	ELG1 DNA repair 18µM
Cc1cc2ccccc2n2c(SCC(=O)N3CCc4ccccc4C3)nnc12	ELG1 DNA repair inconclusive
CC(C)C[C@@H](CC(=O)N[C@@H](CCC(=O)O)CC(=O)O)NC(=O)[C@@H]1CNCC[C@H]1NC(=O)C[C@H](CCCN)NC(=O)C[C@H](Cc1c[nH]c2ccccc12)NC(=O)[C@@H]1CCCC[C@H]1N	none (no result: NPC1 promoter act, ELG1 DNA repair, ELG1 genotox, Rab9 prom act, FLuc modulator)
O=C(CNc1cccc2ccccc12)N/N=C/c1ccc(C(=O)O)cc1	none
CCOC(=O)N1CCN(C(=O)CSc2nnc(COc3ccccc3)o2)CC1	SMN2 splice up 4µM
CCCS(=O)(=O)Nc1cccc(-c2ccc3nnc(C)n3n2)c1	ELG1 DNA repair inconclusive, ELG1 genotox inconclusive, SMN2 splice up 16µM
CC(=O)c1c(C)oc2ccc(NS(=O)(=O)c3ccc(C)cc3)cc12	ELG1 DNA repair inconclusive (no result: SMN2 splice up)
O=[N+]([O-])c1ccc(NCc2ccc(Cl)cc2)nc1	NPC1 promoter act inconclusive, ELG1 DNA repair inconclusive, ELG1 genotox inconclusive, Rab9 prom act inconclusive, FLuc modulator 15µM (no result: SMN2 splice up)
Cc1ccc(S(=O)(=O)N2CCCC(C(=O)N3CCN(c4ccccc4)CC3)C2)cc1 (configuration not stated)	ELG1 DNA repair 21µM (no result: SMN2 splice up)
O=C(Nc1ccc2oc(-c3cccc4ccccc34)nc2c1)c1ncn[nH]1	NPC1 promoter act inconclusive, ELG1 DNA repair inconclusive, ELG1 genotox inconclusive, SMN2 splice up inconclusive, Rab9 prom act 2.82µM, FLuc modulator inconclusive
O=Cc1c[nH]c2cccc(OCc3ccccc3)c12	ELG1 DNA repair inconclusive, FLuc modulator 11µM (no result: SMN2 splice up)
OC1(c2cccc(C(F)(F)F)c2)CCN(Cc2nnnn2Cc2ccccc2)CC1	ELG1 DNA repair inconclusive
CC(C)c1ccc(N=C(N)N=C(N)N)cc1	ELG1 DNA repair 21µM
COc1ccc2nc(N3C(=O)/C(=C/c4ccccc4)NC3=S)sc2c1	FLuc modulator 10.7µM
CN(C)/C=C/C(=O)c1ccc(Cl)cc1	ELG1 DNA repair inconclusive, FLuc modulator inconclusive
CN(C)/C=C1\Oc2ccc3ccccc3c2C1=O	NPC1 promoter act 3.2µM, ELG1 DNA repair inconclusive, SMN2 splice up 18µM, Rab9 prom act inconclusive, FLuc modulator 17µM
COc1cc(C(=O)Nc2ccc3c(c2)ncn3C)cc(OC)c1OC	ELG1 DNA repair inconclusive, ELG1 genotox inconclusive, FLuc modulator inconclusive (no result: SMN2 splice up)
O=C(COc1ccccc1Cl)Nc1ccc2oc(-c3ccccc3F)nc2c1	none (no result: NPC1 promoter act, ELG1 DNA repair, ELG1 genotox, SMN2 splice up, Rab9 prom act)
CC(=O)Nc1ccc2oc(-c3cc(F)c(F)cc3Cl)nc2c1	NPC1 promoter act 0.32µM, ELG1 DNA repair inconclusive, ELG1 genotox 1.8µM, SMN2 splice up 8.9µM, Rab9 prom act 0.4µM, FLuc modulator 1.9µM
CCOC(=O)CNC(=O)c1ccc(SCC)cc1	NPC1 promoter act inconclusive, ELG1 DNA repair inconclusive, ELG1 genotox inconclusive, Rab9 prom act inconclusive, FLuc modulator 19µM (no result: SMN2 splice up)
CCCc1cc(=O)n2[nH]c(-c3ccco3)nc2n1	FLuc modulator 15.1µM
Cc1ccc(C(=O)NC(=S)Nc2ccc(N3CCN(C(=O)c4ccco4)CC3)cc2)cc1	ELG1 DNA repair inconclusive (no result: SMN2 splice up)
COc1ccc(NC(=O)c2ccc(N(C)S(C)(=O)=O)cc2)cc1OC	none
COc1ccc(CCNC(=O)c2ccccc2NC(=O)CN2CCN(c3ccccc3O)CC2)cc1	ELG1 DNA repair 5.17µM (no result: SMN2 splice up)
CC1CC(C)CN(C(=S)SCc2nc(N)nc(Nc3ccccc3)n2)C1 (configuration not stated)	ELG1 DNA repair inconclusive (no result: SMN2 splice up)
CCOc1ccccc1CNC(=O)CCCn1c(=O)c2cccn2c2cccnc21	none (no result: NPC1 promoter act, ELG1 DNA repair, ELG1 genotox, SMN2 splice up, Rab9 prom act)
Cc1ccc(S(=O)(=O)N2CCOCC2)cc1NC(=O)COc1ccc(-c2nnco2)cc1	none
Clc1cccc(Cl)c1/C=C/c1nc2ccccc2[nH]1	NPC1 promoter act 3.5µM, ELG1 DNA repair inconclusive, ELG1 genotox inconclusive, SMN2 splice up 11µM, Rab9 prom act 4.5µM, FLuc modulator 0.67µM
C=CCc1cccc(C=Nc2c[nH]c(=O)[nH]c2=O)c1O	none (no result: SMN2 splice up)

Compound activity (PubChem)
